Measured values published in PubChem BioAssay (NCI).
Compounds without any hit were thinned out: in the full panel of roughly 79,000, 15% have a hit. Unmarked numbers belong to inactive results. Calls of active or inactive are those of the source. Rule as the data show it: active = growth inhibition above about 70%; inactive = the rest.

Tests used:
[1] = NCI Yeast Anticancer Drug Screen. Data for the rad50 strain (AID 155);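 also: 0% = growth of vehicle-only cultures of the same strain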; conditions: S. cerevisiae rad50 strain growth inhibition; at 50.0 µM; active compounds read high
Summary of the method: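 Compounds were tested on a yeast strain with an engineered DNA damage repair alteration; the reported value is growth inhibition normalised to vehicle treatment.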

[2] = NCI Yeast Anticancer Drug Screen. Data for the mec2-1 strain (AID 157); conditions: S. cerevisiae mec2-1 strain, at 50.0 µM, active compounds read high
Summary of the method: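 Test agents were screened against the mec2-1 yeast strain, with defined DNA repair or cell cycle alteration. Growth was scored as inhibition against vehicle-only controls.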

[3] = NCI Yeast Anticancer Drug Screen. Data for the sgs1 mgt1 strain (AID 161);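 also: 0% = growth of cultures given vehicle only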; conditions: S. cerevisiae sgs1 mgt1 strain, at 50.0 µM, active compounds read high
Summary of the method: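 Mutant yeast exposed to compound; growth scored against vehicle-only wells.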

[4] = NCI Yeast Anticancer Drug Screen. Data for the cln2 rad14 strain (AID 165);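 also: 0% = growth equal to vehicle treated cultures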; conditions: S. cerevisiae cln2 rad14 strain, at 50.0 µM, active compounds read high
Summary of the method: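 Growth of compound-exposed yeast (cln2 rad14 genotype) measured and expressed as inhibition relative to vehicle.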

[5] = NCI Yeast Anticancer Drug Screen. Data for the bub3 strain (AID 167); conditions: S. cerevisiae bub3 mutant strain, at 50.0 µM, active compounds read high
Summary of the method: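 Growth of a checkpoint-deficient yeast mutant is measured after compound exposure. Values represent inhibition relative to vehicle.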

[6] = NCI Yeast Anticancer Drug Screen. Data for the mlh1 rad18 strain (AID 175); conditions: S. cerevisiae mlh1 rad18 strain growth inhibition; at 50.0 µM; active compounds read high
Summary of the method: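 In this whole-cell yeast screen, a strain with altered DNA damage repair is challenged with compound, and its growth is measured against matched vehicle-treated controls.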

Structure (SMILES)	growth inhibition [1] [%]	growth inhibition [2] [%]	growth inhibition [3] [%]	growth inhibition [4] [%]	growth inhibition [5]	growth inhibition [6] [%]
O=C(O)c1ccc(-n2cnc3c(=O)[nH]cnc32)cc1	-8.6	-12.9	-13.3	-9.45	-4.9%	-7.85
CCOc1ccc(N=Cc2cc(Br)ccc2O)cc1	2.55	0.6	1.5	-0.5	1.15%	-13.4
CCO/C(C)=C(/C(C)=O)C(=O)NC1CCCCC1	-1.65	15.5	-0.1	9.75	-3.25%	-11.2
OC(CC1CCCCN1)c1cc2c(Cl)cc(Cl)cc2c2cc(C(F)(F)F)ccc12 (centres undefined)	68	50.6	42.5	30.1	98.8% (active)	52
COc1ccc(N2N=NCC2c2ccccc2[N+](=O)[O-])cc1 (centres undefined)	-10.6	-11.9	14.2	-37.4	13.6%	20.4
COc1ccc(/C(C#N)=C\c2ccc(N(C)C)cc2)cc1	-4.8	-13.1	3.1	-21.2	10.2%	-14.3
COc1ccc(-n2[nH]nc(C(N)=O)c2=O)cc1	7.6	-2.5	-33.4	-22.6	-24.6%	-65
CN(C)c1ncnc2ncn(C3OC(CO)C(O)C3O)c12 (centres undefined)	67.6	46.6	60.2	7.3	-13.2%	61.7
COc1ccc2c(c1)C13CCCC(C)(C(=O)NC1)C3CC2 (centres undefined)	-0.15	-17.6	-16.3	9	2.35%	-11.7
CC1=NN(c2cccc([N+](=O)[O-])c2)C(=O)C1	13.9	-25	10.7	-5.7	16.8%	32.6
O=c1c2ccccc2c(=O)c2c1ccc1[nH]c3ccccc3sc12	-7.15	-1.75	7.6	-20.1	6.2%	-6.6
CCNC1CC(C(C)(C)NCC)CC=C1C (centres undefined)	-31.4	-25.2	-38.7	-15.4	-46.9%	-55.2
CCC(=O)/C=C/C1=C(C)CCCC1(C)C	-9.95	-9.65	6.25	-5.8	5.8%	-13.4
CCCCC(C(N)=O)C(C)(C)C(=O)O (centres undefined)	-6	-0.45	4.9	-21.2	9.85%	-1.75
Nc1cccc(C(O)c2ccccc2)c1 (centres undefined)	11.2	-1.15	0.1	6.25	7.3%	13.1
CC(C(=O)O)/C(=C\c1ccccc1)C(=O)O (centres undefined)	16.6	7.25	21.6	-17.5	12.6%	11.4
CCC(C)(C)c1ccc(OCCOC(C)=O)cc1	3.1	-11.8	26.1	-13.7	18.7%	23.1
CC(=O)c1ccc2ccc3ccccc3c2c1	15.2	-0.6	18.6	-31.1	1.15%	11.8
CCSc1ccc(C)cc1	28.6	-3.15	-20.8	26.5	-8.1%	12.6
CCCCCC#CC1OC1(C)C (centres undefined)	-2.1	-8.05	-2.8	-27	5.95%	-12.2

Structure (SMILES)	growth inhibition [1] [%]	growth inhibition [2] [%]	growth inhibition [3] [%]	growth inhibition [4] [%]	growth inhibition [5]	growth inhibition [6] [%]
CC1=Nc2ccccc2C1(C)C	8.25	8.8	15	21.2	4.55%	9.3
CCOc1c(N=Nc2ccccc2Cl)c(-c2ccccc2)nn1C(N)=S	6.75	16.9	-1.95	6.1	-3.95%	15.6
CC1(C)OC2C(COCc3ccccc3)=CC(n3ccc(=O)[nH]c3=O)C2O1 (centres undefined)	-8.3	-16.8	1.7	-0.7	10.1%	14.3
COC1(C)C=NCC(C)(C)NC(=O)C(C)(OC)C=NCC(C)(C)NC1=O (centres undefined)	-12.4	-27.6	-29.4	-16.4	-21.6%	-26.5
O=[N+]([O-])c1cc(Cl)ccc1Sc1ccccc1	39.6	8.25	34.3	21.9	24.7%	27.3
O=C(c1ccc(F)cc1)C1CC1	3.7	-17.8	19	9.3	-0.95%	2.25
CN(/N=C/C=N/N(C)C1=NCCN1)C1=NCCN1	4.35	-5.75	0.15	8.05	0.25%	-9.65
CCCNC(=O)c1cccc(-c2cccc(C(=O)NCCC)c2)c1	30.1	-10.3	28.4	12.3	25.4%	31.6
CC(=O)OCc1cc2c(cc1CNCc1ccccc1)OCO2	12.5	-2.15	7.25	-31.4	5%	7.25
CCOC(=O)C1(N)CC1	4.65	7.1	2.8	-10	-11.4%	17.2
CCOC(=O)/C(=C\c1c(C)[nH]c2ccccc12)P(=O)(OCC)OCC	-15.2	-15.7	-22.9	-0.3	-8.95%	11.5
O=C(NN1C(=O)C(Cl)C1c1cccc(O)c1)c1ccccc1O (centres undefined)	-47.5	-34	-32.8	5.55	-29.2%	-39.1
Cc1nnc(CC#N)n1NC(=O)CC#N	3.95	-3.15	-2.7	-18	8.65%	9.95
COC(=O)C1(C)CCCC2(C)C1CCC13OC(=O)C(C(C)C)(CC21)C3O (centres undefined)	-3.6	-28.3	-10.8	-33.7	-1.45%	-28.8
C/C=C/C(=O)Oc1ccccc1/C=C/C(=O)CCCCCC	15.2	11.1	23.6	8.25	10.9%	10.9
C=C1CCCCCCCCCCC1S(=O)c1ccccc1 (centres undefined)	14.5	14.3	4.15	-6.6	-5.4%	31.5
CCOC(=O)C(=O)C(C(=O)c1ccccn1)c1nc2n(c1O)C(=N)N=N2 (centres undefined)	-4.1	4.4	-3.1	-0.25	-5.35%	5.3
CC1OC(OC2CCc3c(O)c4c(c(O)c3C2)C(=O)c2ccccc2C4=O)CC(N)C1O (centres undefined)	5.25	8.9	5.85	14.8	-1.85%	-2.15
CCOC#CCCOCc1ccccc1	-28.9	-46.2	-5.25	-1.65	-11%	-16.6
